Jurkat NFkB inh = inhibitors of the PMA/ionomycin-induced NF-kB reporter in Jurkat cells. PMA/ionomycin-induced NF-kB luciferase reporter, luminescence. inhibition, % at 4 µM. hit rate 0.53% among 330,000; in the data active = inhibition above about 50%
Gli-Sufu block = Gli-Sufu pathway antagonism; Sufu-KO-LIGHT fibroblasts, Gli luciferase reporter luminescence; inhibition, % at 5 µM; hit rate 0.74% among 340,000; AID 588413;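 active = inhibition above about 55%, limit read from the data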
Shn3 3UTR inh = Schnurri-3 reporter inhibition in Clone20 osteoblasts | Clone20 osteoblast Shn3 3'UTR firefly luciferase, 24 h | inhibition, % at 12.5 µM | hit rate 0.52% among 360,000;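 active = mean inhibition of at least 75% with every replicate also reaching 75%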
Mdm2 MdmX PPI = human Mdm2/MdmX binding inhibition; O15151+Q00987; SaOS-2 split-luciferase Mdm2/MdmX complementation, luminescence; inhibition, % at 8 µM; hit rate 3% among 330,000; AID 485346;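 active = inhibition of at least 50% at 8 µM in the primary screen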
697 NFkB inh = inhibitors of the PMA/ionomycin-induced NF-kB reporter in 697 B cells. 697 B-cell NF-kB luciferase reporter, 16 h. hit rate 0.33% among 330,000. AID 435022. inhibition, % at 4 µM; in the data active = inhibition above about 35%
Jurkat NFkB conf = inhibitors of the PMA/ionomycin-induced NF-kB reporter in Jurkat cells, retest. inhibition, % at 4 µM. hit rate 27% among 2,700. shares compounds with Jurkat NFkB inh. AID 435020. Jurkat NF-kB luciferase, 16 h;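 active = inhibition reaching about 45% at 4 µM in either replicate, limit read from the data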
697 NFkB conf = lowers PMA/ionomycin-induced NF-kB signal in 697 B cells; shares compounds with 697 NFkB inh; 697 B-cell NF-kB luciferase, 16 h; inhibition, % at 4 µM; hit rate 35% among 2,000; AID 449746; in the data active = inhibition mostly above about 28%, no sharp cut-off; inactive = mostly below about 22%
Large screens that a line does not name were inactive (follow-up assays come after a bar, where shown). Shown are actives, neighbours in structure and some others; about 3.8% of the full set was active somewhere.

COc1ccc(CCNC(=O)Nc2cccs2)c(OC)c1	none
COc1cccc(N=Nc2ccc3ccccc3c2O)c1	none | Jurkat NFkB conf inactive | 697 NFkB conf inactive
CCC(=O)Nc1ccc2c(c1)C(=O)c1ccccc1C2=O	none | Jurkat NFkB conf inactive
O=C(NC1CCCc2c1cnn2-c1ccc(F)cc1F)c1ccccn1 (centres undefined)	none
N#CC1=C(N)OC(c2ccccc2)=C(C#N)C1c1ccc2c(c1)OCO2 (centres undefined)	none
Brc1ccc2nc(-c3c[nH]c4ccccc34)cn2c1	none | Jurkat NFkB conf inactive
CCCCNc1c(-c2ccc(SC3CCCCC3)cc2)nc2ccccn12	none | Jurkat NFkB conf inactive
Cc1ccc(NC(=O)c2noc3c2CCCCC3)cc1C	none | Jurkat NFkB conf inactive | 697 NFkB conf inactive
COc1ccc(/C=C2\SC(=O)N(CCCC(=O)Nc3cc(Cl)ccc3C(=O)O)C2=O)cc1	Jurkat NFkB inh 73, Gli-Sufu block 74, 697 NFkB inh 92 | Jurkat NFkB conf 83 | 697 NFkB conf 90
Nc1c(Cl)c(Cl)nc(C(=O)OCC(=O)N2CCCC2=O)c1Cl	none
CCOc1ccc(Cc2c(Cl)nc(SC)nc2N(C)C)cc1	Jurkat NFkB inh 60 | Jurkat NFkB conf inactive
CC(=O)Nc1ccc2nc(C3CC3)n(Cc3ccc(Cl)cc3)c(=O)c2c1	none
CN1/C(=C\C(=O)C[n+]2ccc3ccccc3c2)C(C)(C)c2ccccc21	Jurkat NFkB inh 83, 697 NFkB inh 49 | Jurkat NFkB conf 79 | 697 NFkB conf inactive
Cc1nnc(NC(=O)C(C)Sc2nnc(CNC(=O)c3ccccc3F)n2C)s1 (centres undefined)	none
COc1ccccc1NS(=O)(=O)c1ccc(C)c(C(=O)NCC2(N(C)C)CCCCC2)c1	none
CCOc1ccc(NC(=O)C2CCCN2S(=O)(=O)c2ccc(OCC)cc2)cc1 (centres undefined)	none
Cc1nn(CC(=O)NC2(C)CCS(=O)(=O)C2)c(C)c1S(=O)(=O)N(C)C (centres undefined)	Jurkat NFkB inh 57 | Jurkat NFkB conf inactive
Cc1nc(NC(=O)c2csc3ccccc23)sc1C	none | Jurkat NFkB conf inactive
Cc1cc(C)c(C)c(S(=O)(=O)N2CCC(C(=O)NCc3cccs3)CC2)c1C	none (no result: Jurkat NFkB inh, Gli-Sufu block, Mdm2 MdmX PPI, 697 NFkB inh)
CC(C)(C)c1ccc(C(=O)NCCc2ccccc2)cc1	none (no result: Gli-Sufu block) | Jurkat NFkB conf inactive
COc1ccc(-c2sc3cc4c(cc3c2C#Cc2cncn2C)OCO4)cc1	none
Cc1ccc(-n2c(C(C)C)nc3oc4ccccc4c(=O)c3c2=O)cc1	none | Jurkat NFkB conf inactive
CCSc1cc(C)nc2c(-c3ccccc3)cnn12	none | Jurkat NFkB conf inactive | 697 NFkB conf inactive
c1ccc2sc(Nc3nc4cc5c(cc4s3)OCO5)nc2c1	none | 697 NFkB conf inactive
CS(=O)(=O)Nc1ccccc1-c1cccc2nccn12	none (no result: Jurkat NFkB inh, Gli-Sufu block, Mdm2 MdmX PPI, 697 NFkB inh)
Cc1cccc(NC(=O)CN(C2=NC3CS(=O)(=O)CC3S2)c2ccccc2F)c1 (centres undefined)	none
CCc1cc2c(Sc3nc4ccccc4s3)ncnc2s1	Jurkat NFkB inh 100, 697 NFkB inh 83 | Jurkat NFkB conf 96 | 697 NFkB conf 64
Cc1cc(C)cc(NC(=O)C2CCN(S(=O)(=O)c3ccc4c(c3)NC(=O)C(C)S4)CC2)c1 (centres undefined)	none
CC(C)c1ccc(-c2nnn(CCC(=O)O)n2)cc1	Jurkat NFkB inh 60, 697 NFkB inh 71 | Jurkat NFkB conf 62 | 697 NFkB conf 70
Cc1cc(NNC(=O)Nc2cccc(Cl)c2)nc2c1c(C)nn2C	Jurkat NFkB inh 53, 697 NFkB inh 58 (no result: Gli-Sufu block, Shn3 3UTR inh) | Jurkat NFkB conf 56 | 697 NFkB conf 56
COc1ccc(Cn2c(C3CC3)nc3ccc(NC(=O)C4CC4)cc3c2=O)cc1	none | Jurkat NFkB conf inactive | 697 NFkB conf inactive
COC(=O)CSc1nc2cc3c(cc2cc1C#N)OCO3	none | Jurkat NFkB conf inactive
Cc1ccc(N/C=C/c2onc(C)c2[N+](=O)[O-])cc1	none | Jurkat NFkB conf inactive
CCCN(CCC)Cc1cc2ccccc2c2c1COC2	none
COc1ccc(S(=O)(=O)N2CCCCC2)cc1NC(=O)Cc1ccsc1	none
N=c1c2c(ncn1CCN1CCOCC1)Oc1ccc3ccccc3c1C2c1ccccc1 (centres undefined)	none
COc1ccc(N=C2C(=Nc3ccc(OC)cc3)N(c3ccccc3)C(=S)N2C(=O)c2ccc(Cl)cc2)cc1	none
COc1ccc(S(=O)(=O)N2N=C(C)Oc3ccccc3C2=O)cc1	Jurkat NFkB inh 53 | Jurkat NFkB conf inactive
